Compound activity from PubChem BioAssay.
Pf Dd2 growth = blocks in vitro growth of P. falciparum Dd2; P. falciparum Dd2 growth, SYBR Green, 72 h; Potency, µM (doses to about 28.9 µM), inactives show at the highest dose activity, negative = inhibition, hits mostly inhibitors; hit rate 4.3% among 120,000; active = well fitted inhibition curve with a large enough effect;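 also: plate controls were DMSO vehicle for no effect and reference drug for full effect; nearly all actives have a fitted effect of over 65% in size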
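Readout: SYBR Green fluorescence, 485 nm excitation, 535 nm emission, after ~16 h lysis at 37C. Before that, Dd2-infected red cells (2.5% hematocrit) grew 72 h with compound, 29 uM top final concentration.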
Starred values were filed as active, the others as inactive; i = inactive; [ ] = another dose, or the depositor's remark. Many of the other results were omitted from the sample, so hits are more common in it than they were. Potency is read from the fitted curve at half-maximal effect.

SMILES	Pf Dd2 growth
CC(C)OCCCNC(=O)c1nn(C)c2c1CSc1ccccc1-2	-23%
CN(C)CCN(C)Cc1cn(Cc2ccccc2)nc1-c1ccc2c(c1)OCO2	10µM*
Cc1csc(NC(=O)c2nc3c(o2)CCN(CC2CCCC2)CC3)n1	i
Cc1noc(C)c1CN1CCCC(COc2ccccc2C(=O)N2CCC(C)CC2)C1 (centres undefined)	-3%
O=C(Cn1cnnn1)N1CCc2onc(-c3cccc4ccccc34)c2C1	6%
CC(C)c1ccc(CC(=O)N2CCCc3ncc(C(=O)NCC(C)(C)CO)cc32)cc1	i
CC(=O)NCC(=O)N1CCCC2(COc3ccccc3[S+](=O)([O-])N2)C1 (centres undefined)	5%
CS(=O)(=O)N1CCC(CC(=O)N2CCCC2)C1 (centres undefined)	-9%
CCCCc1ccc(NC(=O)CN2C(=O)C(c3ccccc3)=NC23CCCC3)cc1	i
O=C(N[C@@H]1CN(C(=O)c2cc(-c3ccc(F)cc3)n[nH]2)CC[C@@H]1CO)C1CC1	-15%
O=C(NC1CC1)c1cc(C2CC2)nc2onc(C3CCNCC3)c12	6%
OC(c1cc2n(n1)CCN(c1ncc(C(F)(F)F)cc1Cl)C2)C1CC1 (centres undefined)	-17%
CCN(Cc1ccccc1)Cc1c(O)ccc2oc(C)c(C(=O)Nc3ccccc3C)c12	1.1µM*
Cc1ccc(CN2C(=O)c3ccccc3Sc3ccc(C(=O)NC4CCCC4)cc32)cc1	-5%
O=C(NCc1ccccc1)C1COC2(CCN(C(=O)c3ccccc3F)CC2)N1C(=O)c1ccco1 (centres undefined)	-28%
CCc1ccc(CN2CCc3nc(N4CCN(c5ccccc5F)CC4)ncc3C2)cc1	8.9µM*
COc1ccc(-n2ncc(C(=O)N3CCN(C(=O)c4ccco4)CC3)c2C2CCN(C(=O)OC(C)(C)C)CC2)cc1	38%
Cc1cccc(-c2nc(Cn3c(SCc4cccc(C(F)(F)F)c4)nc4ccncc43)c(C)o2)c1	-1%
O=C(c1cccc(F)c1)N1CCOC[C@H](Oc2ccc(C(F)(F)F)cn2)C1	-21%[44.1 µM]
CC1=C[C@@H](CN2CCN(c3ccccc3)CC2)[C@H](C(C)C)C[C@H]1Cc1nnc(-c2cncn2C)o1	4µM*
Cn1cnc(C(=O)N[C@H]2CCOC[C@H]2C2CCOCC2)c1	-13%
CCOCc1nc(C2CCCN(C(=O)NC3CCCC3)C2)no1 (centres undefined)	-4%
O=C(O)C[C@@H]1CCN(C(=O)NC2CCCCC2)C[C@@H]1CCN1C[C@@H]2C[C@H](C1)c1cccc(=O)n1C2	18%
O=c1[nH]c(C2CCCN([S+](=O)([O-])c3cccc(C(F)(F)F)c3)C2)nn1-c1ccccc1 (centres undefined)	-1%
COCC(=O)N1CC[C@@H](CC(=O)O)[C@@H](CCN2CCN(c3cccc(C(F)(F)F)c3)CC2)C1	10%
SMILES	Pf Dd2 growth
c1cn(CCCN2CCCC2)c(-c2cc3n(n2)CCCNC3)n1	0%
c1ccc(CN2Cc3[nH]cnc3C[C@H]2c2nc(-c3ccccc3)no2)cc1	13µM*
COc1ccc(C2C=C(c3ccccc3)Nc3nc(NS(=O)(=O)c4ccc(C)cc4)nn32)cc1 (centres undefined)	20%
Cc1ccc(C)c(N2CCN(C(=O)c3noc4c3CCCCC4)CC2)c1	i
COc1cccc(-c2ccc3c(N)c(C(=O)Nc4ccccc4C)sc3n2)c1	-9%
O=C(O)[C@H]1C[C@H](C(=O)NCc2ccccn2)CN(C(=O)CC2CCCC2)C1	-2%
CSc1ccc(-c2ccc3c(c2)C(=O)N2CCN(C(=O)CCC(=O)O)C[C@@H]2C(=O)N3)cc1	7%
CCc1ccccc1NC(=O)C1CCCN(S(=O)(=O)c2cccc3nsnc23)C1 (centres undefined)	-24%
O=C1Nc2ccc(-c3ccc4c(c3)OCO4)cc2C(=O)N2CCN(C(=O)C3CCCC3)C[C@@H]12	i
COc1ccc(OC)c(S(=O)(=O)NCC(=O)N2CCCCCNC(=O)CC2c2ccccc2)c1 (centres undefined)	i
CCCNC(=O)N(C1CCOCC1)C1CCN(C(=O)c2cccc(C(F)(F)F)c2)CC1	7%
COCC(=O)NC[C@H]1OC[C@@H](NCc2cccc(C#N)c2)[C@@H]1O	-3%[44.1 µM]
CCc1nc(-c2ccccc2)n2cc[nH]c(=O)c12	i
Cc1ccc(C(=O)NC2CCN(c3cc(-c4ccc(F)cc4)[nH]n3)C2)cc1C (centres undefined)	13µM*
CC1=C[C@@H](CN2CCC(C(N)=O)CC2)[C@H](C(C)C)C[C@H]1Cc1nnc(-c2ccc(N(C)C)cc2)o1	3.5µM*
O=C(N[C@@H]1CN(Cc2ccccc2)C[C@H]1CO)c1ccnnc1	9%
Cc1cc2cc(C(=O)N3CCC4(CC3)C(=O)N(C)c3ccccc34)ccc2o1	-22%
Cc1cc(OCCn2cc(C(=O)c3ccco3)c3ccccc32)ccc1Cl	1.1µM*
O=C(Cc1cccc(F)c1)NC1CCN(c2cc(-c3ccc(F)cc3)[nH]n2)C1 (centres undefined)	6.3µM*
O=C1NC(=NC2CCCCC2)C2(CCN(Cc3cccnc3)C2)N1c1cccnc1 (centres undefined)	-4%
COCCOCC(=O)N1CCC2(CC1)c1[nH]c3ccccc3c1CCN2C	-22%
COc1cc2c(cc1CN1CCn3nc(C(O)CO)cc3C1)OCCO2 (centres undefined)	-6%
COc1cccc(C(=O)NC2CCN(c3cc(C(F)(F)F)nc(C)n3)CC2)c1	i
Cc1cn2nc(C(=O)NCCCc3ccccc3)cc2c(=O)[nH]1	7.9µM*
CCCCn1ccnc1C1CCCN(C(=O)c2ncc(F)cc2F)C1 (centres undefined)	9%
SMILES	Pf Dd2 growth
COc1ccc(C(=O)N2CCCC3(C2)C(=NC2CCCC2)NC(=O)N3c2cccc(OC)c2)cc1 (centres undefined)	8%
COC[C@@H]1OC[C@@]2(C)C3CC[C@@H](O)[C@@H](CC(=O)NCc4cccs4)[C@]3(C)CC[C@H]2O1 (some centres undefined)	-3%
Cc1cccc(CNC(=O)Cc2ccc(N(Cc3ccc(F)cc3)C(=O)c3ccco3)cc2)c1	i
O=C(Cn1nc2c(cc1=O)CCCC2)NCCc1c[nH]c2ccc(F)cc12	1%
CNC(=O)CCn1ncc2cc(OCc3ccccc3-c3ccc(OC)cc3C)ccc21	5.6µM*
O=C(Cn1c(=O)oc2cc(Cl)ccc21)NC1CCc2n[nH]c(=O)n2CC1 (centres undefined)	23%
CC(C)N(C)Cc1ccc(-c2nc(-c3cccnc3)cc(=O)[nH]2)cc1	-28%
COc1cccc(Cn2c(=O)n(CC3CCC(C(=O)N4CCCCC4)CC3)c(=O)c3sccc32)c1 (centres undefined)	10µM*
COc1cccc(N2C(=O)NC(=NC3CCCCC3)C23CCN(Cc2cccnc2)C3)c1 (centres undefined)	-24%
O=C(N[C@H]1CCOC[C@H]1C1CCOCC1)c1ccccc1-c1ncc[nH]1	-24%
CC(C)(C)CC(=O)N1CCC(C(NC(=O)c2ccccc2Cl)C(=O)N2CCCCC2)CC1 (centres undefined)	-17%
Cc1cccc(-c2nc3c(c(SCc4ccccc4Cl)n2)Cc2c(CO)cnc(C)c2O3)c1	1%
O=C(Cn1cc(SCc2ccccc2F)c2ccccc21)N1CCCC1	4%
Cn1c(=O)c2c(c3ccccc31)OC(=O)CC2c1cccc(Cl)c1 (centres undefined)	23%
Cc1oc2c(c1C(=O)N1CCCC1)CN(Cc1cccc(F)c1)CC2	-21%
CCOc1ccccc1CN1CCC[C@H]1C(=O)N1CCCCCCNC(=O)CC1	6.3µM*
CN1Cc2ccccc2-n2ccnc2C12CCN(C(=O)c1ccc(C(F)(F)F)cc1)CC2	i[5.79 µM]
Cn1ccnc1C(=O)N1CCC(N2C[C@H](O)C[C@H]2C(=O)NC2CCCCC2)CC1	-7%
